Tests used:
Assay in all cases: DAPPL (digital affinity profiling via proximity ligation, sequencing); 10 mM Tris-HCl pH 7.5, 50 mM NaCl, 1 mM DTT, 4% glycerol, room temperature, 30 min; GST-TFs on glutathione beads, 16-mer random dsDNA library, 0.1% formaldehyde crosslink after washing; high values mean tight binding
[1] = molecular target: T1, FLI1 (Homo sapiens, UniProt Q01543 1-452); details: protein: recombinant; tags: N-terminal GST; dsDNA, one strand shown
T1 sequence: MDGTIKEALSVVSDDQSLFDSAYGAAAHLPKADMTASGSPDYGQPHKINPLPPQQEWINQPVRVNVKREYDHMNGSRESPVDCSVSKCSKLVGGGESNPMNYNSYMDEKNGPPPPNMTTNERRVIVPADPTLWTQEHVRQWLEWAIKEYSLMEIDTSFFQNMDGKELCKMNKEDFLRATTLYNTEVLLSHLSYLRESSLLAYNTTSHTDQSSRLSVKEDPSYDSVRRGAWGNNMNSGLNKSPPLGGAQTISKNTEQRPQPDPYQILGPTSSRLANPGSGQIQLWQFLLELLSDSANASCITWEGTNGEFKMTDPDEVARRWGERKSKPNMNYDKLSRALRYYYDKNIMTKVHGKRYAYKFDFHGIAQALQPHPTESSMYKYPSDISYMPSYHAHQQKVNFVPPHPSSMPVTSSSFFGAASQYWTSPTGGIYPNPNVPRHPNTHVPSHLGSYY
Method in brief: (§1)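 A tag-only sample was pooled with DNA-barcoded human transcription factors that had been expressed in yeast as GST fusions and captured on glutathione beads. The pools were incubated for 30 min at room temperature with 200 nmole of a random double-stranded 16-mer DNA library in Tris/NaCl/DTT/glycerol buffer, then washed, crosslinked with 0.1% formaldehyde, proximity-ligated (BsaI/T4 ligase, 1 h, 37 °C), PCR-amplified and sequenced on an Illumina NextSeq500. Binding signal is each hexamer's read frequency for a factor divided by its frequency for the tag-only sample.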

[2] = molecular target: T2, ELK1 (Homo sapiens, UniProt P19419 1-428); details: protein: recombinant; tags: N-terminal GST; dsDNA, one strand shown
T2 sequence: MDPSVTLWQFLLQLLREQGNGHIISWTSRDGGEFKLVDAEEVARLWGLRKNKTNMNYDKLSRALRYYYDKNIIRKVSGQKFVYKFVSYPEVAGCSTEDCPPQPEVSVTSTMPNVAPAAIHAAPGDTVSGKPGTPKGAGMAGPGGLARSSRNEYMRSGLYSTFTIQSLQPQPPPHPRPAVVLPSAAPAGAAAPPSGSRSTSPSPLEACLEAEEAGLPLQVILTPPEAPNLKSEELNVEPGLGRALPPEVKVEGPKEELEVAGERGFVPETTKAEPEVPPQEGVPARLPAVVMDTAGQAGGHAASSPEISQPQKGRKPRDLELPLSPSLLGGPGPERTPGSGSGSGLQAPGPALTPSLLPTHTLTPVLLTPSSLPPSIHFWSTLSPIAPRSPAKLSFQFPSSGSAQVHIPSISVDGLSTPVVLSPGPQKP
Method in brief: as §1

[3] = molecular target: T3, GABPA (Homo sapiens, UniProt Q06546 1-454); details: protein: recombinant; tags: N-terminal GST; dsDNA, one strand shown
T3 sequence: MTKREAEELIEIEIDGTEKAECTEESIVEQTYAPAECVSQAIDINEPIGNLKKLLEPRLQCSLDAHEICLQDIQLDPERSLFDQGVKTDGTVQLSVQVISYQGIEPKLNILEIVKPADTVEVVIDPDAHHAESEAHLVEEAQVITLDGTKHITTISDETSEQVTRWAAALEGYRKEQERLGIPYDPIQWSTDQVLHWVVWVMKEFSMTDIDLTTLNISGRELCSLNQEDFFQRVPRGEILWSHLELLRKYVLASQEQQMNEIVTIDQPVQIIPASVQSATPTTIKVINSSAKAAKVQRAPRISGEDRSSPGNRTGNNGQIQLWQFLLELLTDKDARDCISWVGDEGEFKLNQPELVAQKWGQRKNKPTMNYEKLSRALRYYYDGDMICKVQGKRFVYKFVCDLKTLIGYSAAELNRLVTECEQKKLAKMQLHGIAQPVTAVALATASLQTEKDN
Method in brief: as §1

[4] = molecular target: T4, ERG (Homo sapiens, UniProt P11308 1-479); details: protein: recombinant; tags: N-terminal GST; dsDNA, one strand shown
T4 sequence: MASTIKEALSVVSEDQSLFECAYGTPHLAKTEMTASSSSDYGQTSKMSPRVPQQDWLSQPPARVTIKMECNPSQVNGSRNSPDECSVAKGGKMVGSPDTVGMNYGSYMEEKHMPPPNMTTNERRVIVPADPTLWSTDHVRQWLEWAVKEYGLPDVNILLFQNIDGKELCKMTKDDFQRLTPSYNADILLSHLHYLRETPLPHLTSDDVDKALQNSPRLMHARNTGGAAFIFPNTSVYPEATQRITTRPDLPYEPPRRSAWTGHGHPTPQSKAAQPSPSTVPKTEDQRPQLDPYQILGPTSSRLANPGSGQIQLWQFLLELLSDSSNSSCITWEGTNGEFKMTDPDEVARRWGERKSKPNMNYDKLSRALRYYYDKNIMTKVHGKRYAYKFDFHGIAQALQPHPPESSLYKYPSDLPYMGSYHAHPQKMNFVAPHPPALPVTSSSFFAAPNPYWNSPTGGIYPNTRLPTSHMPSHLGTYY
Method in brief: as §1

[5] = molecular target: ELF1 (Homo sapiens, UniProt P32519 1-619); details: protein: recombinant; tags: N-terminal GST; dsDNA, one strand shown
Method in brief: as §1

[6] = molecular target: T5, EHF (Homo sapiens, UniProt Q9NZC4 1-300); details: protein: recombinant; tags: N-terminal GST; dsDNA, one strand shown
T5 sequence: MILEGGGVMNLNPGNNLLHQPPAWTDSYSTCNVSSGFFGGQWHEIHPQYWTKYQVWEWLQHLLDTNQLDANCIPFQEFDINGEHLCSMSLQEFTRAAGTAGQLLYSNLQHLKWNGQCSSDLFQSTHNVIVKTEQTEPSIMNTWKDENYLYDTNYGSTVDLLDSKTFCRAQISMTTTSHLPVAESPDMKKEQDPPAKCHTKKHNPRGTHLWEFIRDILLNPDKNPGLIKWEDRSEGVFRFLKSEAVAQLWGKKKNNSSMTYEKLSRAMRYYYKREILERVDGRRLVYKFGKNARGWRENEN
Method in brief: as §1

[7] = molecular target: SPI1 (Homo sapiens, UniProt P17947 1-270); details: protein: recombinant; tags: N-terminal GST; dsDNA, one strand shown
Method in brief: as §1

[8] = molecular target: SPIB (Homo sapiens, UniProt Q01892 1-262); details: protein: recombinant; tags: N-terminal GST; dsDNA, one strand shown
Method in brief: as §1

[9] = molecular target: T6, ELK3 (Homo sapiens, UniProt P41970 1-407); details: protein: recombinant; tags: N-terminal GST; dsDNA, one strand shown
T6 sequence: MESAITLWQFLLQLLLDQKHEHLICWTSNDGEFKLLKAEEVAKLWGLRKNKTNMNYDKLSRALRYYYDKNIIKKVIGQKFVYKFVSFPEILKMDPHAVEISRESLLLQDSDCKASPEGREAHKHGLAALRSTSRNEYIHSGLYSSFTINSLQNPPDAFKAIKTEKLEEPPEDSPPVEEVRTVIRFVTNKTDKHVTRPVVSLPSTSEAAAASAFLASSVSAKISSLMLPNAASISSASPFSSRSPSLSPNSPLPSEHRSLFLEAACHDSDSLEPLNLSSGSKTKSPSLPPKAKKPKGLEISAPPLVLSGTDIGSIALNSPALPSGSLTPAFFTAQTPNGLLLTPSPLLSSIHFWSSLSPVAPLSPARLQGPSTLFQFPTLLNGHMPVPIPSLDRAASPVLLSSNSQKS
Method in brief: as §1

[10] = molecular target: T7, FEV (Homo sapiens, UniProt Q99581 1-238); details: protein: recombinant; tags: N-terminal GST; dsDNA, one strand shown
T7 sequence: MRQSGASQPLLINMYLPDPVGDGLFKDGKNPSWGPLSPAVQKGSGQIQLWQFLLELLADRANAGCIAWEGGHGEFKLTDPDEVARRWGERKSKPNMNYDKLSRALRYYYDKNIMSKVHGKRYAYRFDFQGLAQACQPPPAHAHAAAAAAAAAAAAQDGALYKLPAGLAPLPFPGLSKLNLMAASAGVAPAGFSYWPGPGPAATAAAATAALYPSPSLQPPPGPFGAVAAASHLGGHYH
Method in brief: as §1

[11] = molecular target: ETV5 (Homo sapiens, UniProt P41161 1-510); details: protein: recombinant; tags: N-terminal GST; dsDNA, one strand shown
Method in brief: as §1

[12] = molecular target: HSF1 (Homo sapiens, UniProt Q00613 1-529); details: protein: recombinant; tags: N-terminal GST; chain copies: 3; dsDNA, one strand shown
Method in brief: as §1

[13] = molecular target: T8, SPIC (Homo sapiens, UniProt Q8N5J4 1-248); details: protein: recombinant; tags: N-terminal GST; dsDNA, one strand shown
T8 sequence: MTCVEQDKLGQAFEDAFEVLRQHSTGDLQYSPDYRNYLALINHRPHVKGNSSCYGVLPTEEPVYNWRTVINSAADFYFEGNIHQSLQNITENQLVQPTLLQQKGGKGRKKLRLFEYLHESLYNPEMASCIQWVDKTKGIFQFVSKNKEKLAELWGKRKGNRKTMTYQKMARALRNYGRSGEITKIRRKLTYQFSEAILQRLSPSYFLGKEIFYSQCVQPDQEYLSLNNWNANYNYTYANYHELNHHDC
Method in brief: as §1

[14] = molecular target: ELF4 (Homo sapiens, UniProt Q99607 1-663); details: protein: recombinant; tags: N-terminal GST; dsDNA, one strand shown
Method in brief: as §1

[15] = molecular target: T9, ELK4 (Homo sapiens, UniProt P28324-2 1-405); details: protein: recombinant; tags: N-terminal GST; dsDNA, one strand shown
T9 sequence: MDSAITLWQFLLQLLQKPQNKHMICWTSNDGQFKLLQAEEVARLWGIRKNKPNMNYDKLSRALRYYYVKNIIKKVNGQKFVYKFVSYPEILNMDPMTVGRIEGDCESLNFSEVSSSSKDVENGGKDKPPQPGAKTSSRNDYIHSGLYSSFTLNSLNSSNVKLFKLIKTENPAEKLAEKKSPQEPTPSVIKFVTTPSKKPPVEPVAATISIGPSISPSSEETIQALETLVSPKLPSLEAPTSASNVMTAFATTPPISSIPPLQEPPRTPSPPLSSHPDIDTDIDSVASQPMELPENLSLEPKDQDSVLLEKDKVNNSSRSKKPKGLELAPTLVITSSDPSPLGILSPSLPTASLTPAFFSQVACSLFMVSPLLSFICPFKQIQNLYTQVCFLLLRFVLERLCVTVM
Method in brief: as §1

[16] = molecular target: T10, ETV2 (Homo sapiens, UniProt O00321 1-342); details: protein: recombinant; tags: N-terminal GST; dsDNA, one strand shown
T10 sequence: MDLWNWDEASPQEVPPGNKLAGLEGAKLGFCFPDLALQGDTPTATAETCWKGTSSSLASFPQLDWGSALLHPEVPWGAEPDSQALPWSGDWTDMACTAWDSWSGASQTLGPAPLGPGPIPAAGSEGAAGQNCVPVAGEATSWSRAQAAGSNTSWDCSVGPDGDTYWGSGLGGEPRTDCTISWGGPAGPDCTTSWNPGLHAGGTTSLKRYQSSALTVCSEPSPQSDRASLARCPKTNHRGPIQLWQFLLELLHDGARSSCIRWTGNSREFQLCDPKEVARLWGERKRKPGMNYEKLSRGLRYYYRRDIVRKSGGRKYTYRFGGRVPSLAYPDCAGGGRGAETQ
Method in brief: as §1

[17] = molecular target: T11, ELF3 (Homo sapiens, UniProt P78545 1-371); details: protein: recombinant; tags: N-terminal GST; dsDNA, one strand shown
T11 sequence: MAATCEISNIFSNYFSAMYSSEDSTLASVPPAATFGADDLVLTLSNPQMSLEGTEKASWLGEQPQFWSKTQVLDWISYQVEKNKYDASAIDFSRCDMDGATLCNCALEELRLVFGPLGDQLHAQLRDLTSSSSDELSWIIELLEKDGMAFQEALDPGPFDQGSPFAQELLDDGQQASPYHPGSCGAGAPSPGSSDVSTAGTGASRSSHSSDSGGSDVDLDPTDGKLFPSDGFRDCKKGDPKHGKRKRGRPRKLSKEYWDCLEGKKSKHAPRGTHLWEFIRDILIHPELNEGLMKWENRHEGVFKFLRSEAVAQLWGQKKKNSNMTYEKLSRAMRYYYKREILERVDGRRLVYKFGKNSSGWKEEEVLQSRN
Method in brief: as §1

[18] = molecular target: CRX (Homo sapiens, UniProt O43186 1-299); details: protein: recombinant; tags: N-terminal GST; dsDNA, one strand shown
Method in brief: as §1

[19] = molecular target: ETV1 (Homo sapiens, UniProt P50549 1-477); details: protein: recombinant; tags: N-terminal GST; dsDNA, one strand shown
Method in brief: as §1

Sequence of HSF1 (Q00613 whole entry): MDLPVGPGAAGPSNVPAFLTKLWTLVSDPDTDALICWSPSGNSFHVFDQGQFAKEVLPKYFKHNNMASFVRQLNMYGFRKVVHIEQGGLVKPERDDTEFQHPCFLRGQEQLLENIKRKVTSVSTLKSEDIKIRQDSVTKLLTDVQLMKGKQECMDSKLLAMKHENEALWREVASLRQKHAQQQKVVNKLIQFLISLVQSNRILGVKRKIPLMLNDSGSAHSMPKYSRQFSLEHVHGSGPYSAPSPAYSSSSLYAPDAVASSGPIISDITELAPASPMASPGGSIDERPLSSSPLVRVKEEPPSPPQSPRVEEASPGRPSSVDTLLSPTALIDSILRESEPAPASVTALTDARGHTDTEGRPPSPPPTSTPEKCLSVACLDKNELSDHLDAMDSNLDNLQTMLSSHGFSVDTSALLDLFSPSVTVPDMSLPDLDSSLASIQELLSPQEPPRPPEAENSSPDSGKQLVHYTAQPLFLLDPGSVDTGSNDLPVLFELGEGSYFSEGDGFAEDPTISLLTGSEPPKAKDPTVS
Sequence of ETV5 (P41161 whole entry): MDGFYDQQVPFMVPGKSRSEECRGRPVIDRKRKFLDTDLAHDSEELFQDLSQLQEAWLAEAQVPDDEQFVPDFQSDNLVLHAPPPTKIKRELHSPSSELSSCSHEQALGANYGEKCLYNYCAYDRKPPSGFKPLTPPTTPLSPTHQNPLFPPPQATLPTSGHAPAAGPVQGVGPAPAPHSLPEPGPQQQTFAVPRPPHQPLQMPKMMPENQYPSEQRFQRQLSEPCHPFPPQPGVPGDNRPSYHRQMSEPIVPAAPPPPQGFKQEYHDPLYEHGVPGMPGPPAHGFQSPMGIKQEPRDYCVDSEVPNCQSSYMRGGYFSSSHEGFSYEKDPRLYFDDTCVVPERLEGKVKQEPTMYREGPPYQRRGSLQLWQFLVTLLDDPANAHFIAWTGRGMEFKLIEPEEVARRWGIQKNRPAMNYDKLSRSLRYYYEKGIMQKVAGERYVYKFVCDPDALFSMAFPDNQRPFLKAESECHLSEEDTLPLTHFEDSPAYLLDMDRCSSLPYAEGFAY
Sequence of ELF4 (Q99607 whole entry): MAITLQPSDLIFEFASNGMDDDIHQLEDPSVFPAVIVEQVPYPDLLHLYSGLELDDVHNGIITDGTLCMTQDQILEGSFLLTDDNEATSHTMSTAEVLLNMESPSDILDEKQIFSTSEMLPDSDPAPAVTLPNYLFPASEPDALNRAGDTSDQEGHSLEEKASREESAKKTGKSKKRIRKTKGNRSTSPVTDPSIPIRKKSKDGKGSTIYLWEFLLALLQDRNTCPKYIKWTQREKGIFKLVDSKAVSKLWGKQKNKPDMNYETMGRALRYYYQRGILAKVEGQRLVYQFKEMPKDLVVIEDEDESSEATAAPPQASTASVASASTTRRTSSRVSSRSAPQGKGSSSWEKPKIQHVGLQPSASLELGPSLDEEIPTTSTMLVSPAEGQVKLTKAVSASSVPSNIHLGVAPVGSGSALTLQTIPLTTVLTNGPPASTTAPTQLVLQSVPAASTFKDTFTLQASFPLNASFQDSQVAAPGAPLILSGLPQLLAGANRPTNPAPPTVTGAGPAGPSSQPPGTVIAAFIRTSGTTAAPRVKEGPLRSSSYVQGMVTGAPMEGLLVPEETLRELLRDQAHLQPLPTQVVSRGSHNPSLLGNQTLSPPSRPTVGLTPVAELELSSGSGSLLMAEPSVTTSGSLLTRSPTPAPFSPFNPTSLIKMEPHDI
Sequence of SPIB (Q01892 whole entry): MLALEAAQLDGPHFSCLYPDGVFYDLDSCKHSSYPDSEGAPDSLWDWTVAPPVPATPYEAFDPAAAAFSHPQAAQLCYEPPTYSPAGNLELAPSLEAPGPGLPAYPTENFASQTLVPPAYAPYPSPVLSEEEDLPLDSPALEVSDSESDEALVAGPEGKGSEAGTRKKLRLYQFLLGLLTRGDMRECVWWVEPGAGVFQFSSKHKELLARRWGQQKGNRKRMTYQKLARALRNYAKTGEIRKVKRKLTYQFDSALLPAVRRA
Sequence of CRX (O43186 whole entry): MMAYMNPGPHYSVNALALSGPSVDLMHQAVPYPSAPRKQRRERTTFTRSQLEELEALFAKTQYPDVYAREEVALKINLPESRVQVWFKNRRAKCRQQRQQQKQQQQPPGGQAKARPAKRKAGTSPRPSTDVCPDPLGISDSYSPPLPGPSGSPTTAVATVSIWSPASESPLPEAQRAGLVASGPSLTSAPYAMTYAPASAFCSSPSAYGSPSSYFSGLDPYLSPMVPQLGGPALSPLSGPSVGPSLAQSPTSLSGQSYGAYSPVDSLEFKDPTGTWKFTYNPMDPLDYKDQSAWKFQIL
Sequence of ELF1 (P32519 whole entry): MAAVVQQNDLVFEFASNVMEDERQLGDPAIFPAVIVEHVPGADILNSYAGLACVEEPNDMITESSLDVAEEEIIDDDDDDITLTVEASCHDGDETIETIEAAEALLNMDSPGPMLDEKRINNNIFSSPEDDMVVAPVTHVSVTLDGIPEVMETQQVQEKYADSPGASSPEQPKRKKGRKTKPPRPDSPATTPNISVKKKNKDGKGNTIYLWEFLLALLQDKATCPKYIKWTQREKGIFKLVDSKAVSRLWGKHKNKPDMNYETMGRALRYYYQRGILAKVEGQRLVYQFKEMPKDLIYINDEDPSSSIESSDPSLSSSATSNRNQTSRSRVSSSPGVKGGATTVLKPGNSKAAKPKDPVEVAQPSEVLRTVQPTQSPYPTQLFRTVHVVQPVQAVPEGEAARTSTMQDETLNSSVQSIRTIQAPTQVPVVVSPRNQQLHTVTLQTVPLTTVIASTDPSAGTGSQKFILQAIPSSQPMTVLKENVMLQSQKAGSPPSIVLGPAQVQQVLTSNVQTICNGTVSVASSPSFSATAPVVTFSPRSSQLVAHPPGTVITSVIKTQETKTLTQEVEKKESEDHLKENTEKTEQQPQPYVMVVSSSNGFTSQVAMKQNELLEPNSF
Sequence of ETV1 (P50549 whole entry): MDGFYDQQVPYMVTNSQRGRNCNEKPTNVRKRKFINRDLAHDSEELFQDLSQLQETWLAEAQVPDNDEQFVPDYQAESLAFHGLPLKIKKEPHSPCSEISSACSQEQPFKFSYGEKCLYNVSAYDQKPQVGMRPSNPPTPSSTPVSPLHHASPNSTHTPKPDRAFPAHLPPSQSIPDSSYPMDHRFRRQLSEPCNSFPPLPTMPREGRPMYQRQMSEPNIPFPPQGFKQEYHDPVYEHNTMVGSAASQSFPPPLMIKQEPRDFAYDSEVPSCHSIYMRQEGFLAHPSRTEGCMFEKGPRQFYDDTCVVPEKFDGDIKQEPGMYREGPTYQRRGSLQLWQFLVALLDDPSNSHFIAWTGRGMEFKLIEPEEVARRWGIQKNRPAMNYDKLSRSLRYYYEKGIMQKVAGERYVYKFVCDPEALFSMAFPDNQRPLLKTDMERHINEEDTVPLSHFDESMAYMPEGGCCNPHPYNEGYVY

In the case of CTCATA, the binding signal [1] was 1.39 fold enrichment (6-mer frequency, TF over GST control), the binding signal [2] was 1.48 fold enrichment (6-mer frequency, TF over GST control) and the binding signal [3] was 1.36 fold enrichment (6-mer frequency, TF over GST control). For the same sequence, the binding signal [4] was 1.3 fold enrichment (6-mer frequency, TF over GST control), the binding signal [5] was 1.38 fold enrichment (6-mer frequency, TF over GST control) and the binding signal [6] was 1.27 fold enrichment (6-mer frequency, TF over GST control). For the same sequence, the binding signal [7] was 1.43 fold enrichment (6-mer frequency, TF over GST control), the binding signal [8] was 1.48 fold enrichment (6-mer frequency, TF over GST control) and the binding signal [9] was 1.34 fold enrichment (6-mer frequency, TF over GST control). For the same sequence, the binding signal [10] was 1.29 fold enrichment (6-mer frequency, TF over GST control), the binding signal [11] was 1.37 fold enrichment (6-mer frequency, TF over GST control) and the binding signal [12] was 1.25 fold enrichment (6-mer frequency, TF over GST control). The binding signal [13] was 1.46 fold enrichment (6-mer frequency, TF over GST control), the binding signal [14] was 1.41 fold enrichment (6-mer frequency, TF over GST control) and the binding signal [15] was 1.35 fold enrichment (6-mer frequency, TF over GST control). For the same sequence, the binding signal [16] was 1.44 fold enrichment (6-mer frequency, TF over GST control), the binding signal [17] was 1.34 fold enrichment (6-mer frequency, TF over GST control) and the binding signal [18] was 1.38 fold enrichment (6-mer frequency, TF over GST control). The binding signal [19] was 1.39 fold enrichment (6-mer frequency, TF over GST control).
